# High-throughput results deposited in PubChem BioAssay by Center for Chemical Genomics, University of Michigan.
# Dicer inh – blocks human Dicer maturation of pre-miR-21 | Q9UPY3 | cat-ELCCA pre-miR-21 Dicer processing, chemiluminescence; active compounds read high | z-score at 25 µM | 47,000 tested, 6% active | AID 1347074; in the data active means z-score above about 3, passing the limit was not always enough;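 further: higher signal means more uncleaved substrate so more Dicer inhibition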
# Target sequence (Q9UPY3 whole entry, looked up): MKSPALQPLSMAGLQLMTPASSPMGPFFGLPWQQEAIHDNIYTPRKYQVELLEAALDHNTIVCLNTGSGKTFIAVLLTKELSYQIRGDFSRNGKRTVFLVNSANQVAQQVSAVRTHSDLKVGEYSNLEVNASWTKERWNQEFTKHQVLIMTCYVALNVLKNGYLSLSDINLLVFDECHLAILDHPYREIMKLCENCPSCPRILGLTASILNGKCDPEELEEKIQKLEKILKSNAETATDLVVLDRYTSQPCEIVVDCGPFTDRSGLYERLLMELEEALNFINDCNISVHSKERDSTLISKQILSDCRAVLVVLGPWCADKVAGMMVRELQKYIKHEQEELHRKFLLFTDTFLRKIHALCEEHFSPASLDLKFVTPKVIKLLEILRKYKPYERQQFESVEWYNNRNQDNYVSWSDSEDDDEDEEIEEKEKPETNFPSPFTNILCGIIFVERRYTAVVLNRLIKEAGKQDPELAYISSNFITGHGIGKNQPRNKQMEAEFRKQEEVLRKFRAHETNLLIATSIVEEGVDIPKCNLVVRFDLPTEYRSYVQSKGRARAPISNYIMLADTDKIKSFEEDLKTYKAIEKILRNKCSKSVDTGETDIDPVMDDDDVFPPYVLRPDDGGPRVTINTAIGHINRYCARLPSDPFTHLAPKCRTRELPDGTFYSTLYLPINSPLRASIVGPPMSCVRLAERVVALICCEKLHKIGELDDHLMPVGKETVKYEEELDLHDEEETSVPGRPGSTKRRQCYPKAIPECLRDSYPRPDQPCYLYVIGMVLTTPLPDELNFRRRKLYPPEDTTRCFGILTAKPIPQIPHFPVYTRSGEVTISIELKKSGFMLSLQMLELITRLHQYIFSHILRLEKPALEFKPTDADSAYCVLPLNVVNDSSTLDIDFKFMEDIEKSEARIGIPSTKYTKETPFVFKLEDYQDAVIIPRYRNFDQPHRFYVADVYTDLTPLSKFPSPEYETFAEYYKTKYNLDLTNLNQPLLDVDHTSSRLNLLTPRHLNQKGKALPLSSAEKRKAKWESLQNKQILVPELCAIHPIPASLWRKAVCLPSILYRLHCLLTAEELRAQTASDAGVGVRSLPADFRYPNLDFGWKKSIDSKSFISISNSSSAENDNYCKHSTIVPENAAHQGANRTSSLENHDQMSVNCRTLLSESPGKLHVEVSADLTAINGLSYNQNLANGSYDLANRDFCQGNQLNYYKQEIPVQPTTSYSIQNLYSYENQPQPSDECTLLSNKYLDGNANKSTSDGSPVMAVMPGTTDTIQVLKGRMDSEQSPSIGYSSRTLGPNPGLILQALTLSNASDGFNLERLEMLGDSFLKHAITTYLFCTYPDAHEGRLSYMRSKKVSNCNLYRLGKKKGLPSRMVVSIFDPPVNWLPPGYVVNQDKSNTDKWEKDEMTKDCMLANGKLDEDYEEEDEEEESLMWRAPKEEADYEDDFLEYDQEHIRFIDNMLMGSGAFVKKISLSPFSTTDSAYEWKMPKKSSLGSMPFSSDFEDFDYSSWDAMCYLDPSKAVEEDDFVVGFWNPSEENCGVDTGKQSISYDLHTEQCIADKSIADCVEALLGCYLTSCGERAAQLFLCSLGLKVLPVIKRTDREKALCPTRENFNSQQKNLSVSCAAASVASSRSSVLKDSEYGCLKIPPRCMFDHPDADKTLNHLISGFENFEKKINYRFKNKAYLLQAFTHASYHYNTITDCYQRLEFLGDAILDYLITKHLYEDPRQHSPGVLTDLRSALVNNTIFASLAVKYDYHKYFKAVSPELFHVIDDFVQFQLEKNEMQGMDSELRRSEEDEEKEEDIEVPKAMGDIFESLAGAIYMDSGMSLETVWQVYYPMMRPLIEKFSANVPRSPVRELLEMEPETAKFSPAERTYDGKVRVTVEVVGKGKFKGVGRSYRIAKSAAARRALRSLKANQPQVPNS
# Hits are given with their value; . = inactive. Shown is part of a subset that was picked to be rich in hits.
SMILES,Dicer inh
Cn1c(=O)c2c(nc(NCCCO)n2Cc2ccc(Br)cc2)n(C)c1=O,.
Cc1c(C)c(C)c2[nH]c(-c3ccc4c(c3)OCO4)nc2c1C,.
C/C(=N\NC(=O)N/N=C(\C)c1ccc([N+](=O)[O-])cc1)c1ccc([N+](=O)[O-])cc1,.
S=c1[nH]c(=S)c2cnc(N3CCOCC3)nc2[nH]1,3.41
Nc1nc(NCc2cccs2)nn1-c1ccccc1,4.27
COc1cccc(C2C(C(=O)OCC3CCCO3)=C(C)NC3=C2C(=O)CC(C)(C)C3)c1OC (stereo not drawn),5.4
CCN1C(=O)C2(/C(=C(/O)c3ccccc3)C(=O)C(=O)N2CCN2CCOCC2)c2ccccc21 (stereo not drawn),.
COC(=O)c1cccc2c1NC(c1ccc(Br)cc1)C1CC=CC21 (stereo not drawn),.
COc1ccc(-c2csc(Nc3cccnc3)n2)cc1,.
O=C1c2oc3ccccc3c(=O)c2C(c2ccc(O)cc2)N1c1ccccn1 (stereo not drawn),5.1
Cc1ccc(C2CC(=O)c3cnc(N4CCN(c5ccccn5)CC4)nc3C2)cc1 (stereo not drawn),.
Cc1nc(SCC(=O)c2ccc3c(c2)OCCO3)c2c3c(sc2n1)CCCC3,.
Cc1ccc(N2C(=O)SC(Nc3ccccc3C(=O)O)C2=O)cc1C (stereo not drawn),.
COc1ccc(C(=O)Nc2cc(C#N)c3sc4ccccc4n3c2=O)cc1,.
CCCNC(=O)Nc1nc(CC(=O)OCC)cs1,.
Cc1ccc(S(=O)(=O)N(C(=O)c2cccnc2)c2ccc3oc(=O)sc3c2)c(C)c1,8.37
Cc1c(Cl)cccc1N1CC(O)=C(c2nc3ccccc3c(=O)[nH]2)C1=N,.
CCCCN1C(=O)N(C)C2NC(=O)NC21 (stereo not drawn),.
Cc1ccc(COc2ccc(C3CC(=O)Nc4nc(N)[nH]c(=O)c43)cc2)cc1 (stereo not drawn),.
Cn1cnc2cc(NCc3ccco3)ccc21,4.9
Cc1ccccc1OCc1nc(C#N)c(NCCCn2ccnc2)o1,.
CCOC(=O)/C(C#N)=C/c1ccc([N+](=O)[O-])s1,.
O=S(=O)(NCCN1CCCC1)c1cc2ccccc2s1,.
O=C1c2ccccc2S(=O)(=O)N1CCCCN1CCN(c2ncccn2)CC1,.
Oc1ccccc1C1=NN2C(C1)c1ccccc1OC2c1cccnc1 (stereo not drawn),12
SMILES,Dicer inh
Nc1nc(N2CCOCC2)ncc1S(=O)(=O)c1ccc(Cl)cc1,3.9
CC(C)c1ccc(NC2(C#N)CCCCC2)cc1,.
CC(C)(C)Nc1nc(C(N)=O)nc(N2CCOCC2)n1,5.1
COc1ccc(Cc2nnc(SCC(=O)N3CCOCC3)n2-c2ccc(F)cc2)cc1OC,.
Cc1onc(-c2ccccc2)c1-c1csc(N/N=C/c2ccccc2)n1,4.05
COc1cc(CN2CCN(Cc3ccc4c(c3)OCO4)CC2)cc(OC)c1,.
CCOc1cc(C2Nc3ccccc3-c3nnc(SC)nc3O2)ccc1O (stereo not drawn),5
O=c1c(O)c(-c2ccc(O)c(O)c2)oc2cc(O)cc(O)c12,.
Brc1cccc(CSc2nc3ncccc3[nH]2)c1,.
CCOC(=O)c1nc(-c2ccccc2)sc1C(C)=O,.
O=S(=O)(CCc1nc2ccccc2[nH]1)CCc1nc2ccccc2[nH]1,.
CC(C)(C)c1cc(NC(=O)Nc2ccccc2)no1,.
COc1ccc(NS(=O)(=O)c2cccc(S(=O)(=O)c3ccc(Cl)cc3)c2)cc1,3.4
CC(=O)/C(N=Nc1c(C)cc(C(C)(C)C)cc1C)=C(\C)O,.
Nc1ccc2nn(-c3cccc4ccccc34)nc2c1,.
C=C(NCc1cccnc1)c1ccc(Cl)cc1,.
Cc1cc(=O)[nH]c(SCC(=O)c2ccc(F)cc2)n1,.
CCc1ccc(N2CC34C=CC(O3)C(C(=O)OC(C)C)C4C2=O)cc1 (stereo not drawn),.
O=C(CC1(O)C(=O)Nc2ccccc21)c1ccc2ccccc2c1 (stereo not drawn),4.4
O=C(NC1CCCCC1)N(Cc1ccccc1)Cc1ccco1,.
NS(=O)(=O)c1cc(C(=O)O)c(NCc2ccco2)cc1Cl,.
Cc1ccc2oc(-c3cccc(N)c3C)nc2c1,.
NNC(=S)Nc1ccc(Br)c(Cl)c1,.
O=C1/C(=C/c2ccco2)CC/C1=C\c1ccco1,31
COc1ccc(NC(=O)Nc2cccc(NC(=O)Nc3ccc(OC)cc3)c2F)cc1,.
SMILES,Dicer inh
O=C(C1=C(O)C(=O)N(CCCn2ccnc2)C1c1cccnc1)c1cc2ccccc2o1 (stereo not drawn),.
O=C1CC(c2ccco2)CC2=C1C(c1ccco1)Nc1ccccc1N2 (stereo not drawn),.
CCOC(=O)c1ccc2c(c1)C1C=CCC1C(c1ccccc1)N2 (stereo not drawn),.
CN(C)/C=C/C(=O)C(c1ccccc1)c1ccccc1,.
Cc1ccc(C(=O)CC2(O)C(=O)Nc3ccccc32)cc1 (stereo not drawn),.
Cn1cc(C2CC(=O)N(c3ccc(O)cc3)C2=O)c2ccccc21 (stereo not drawn),.
Cc1ccc(CN2C(=O)c3oc4ccccc4c(=O)c3C2c2ccc(O)cc2)cc1 (stereo not drawn),.
COCCOC(=O)c1c(C)oc2ccc(OC)cc12,.
COc1ccc(OC)c(C2C(C(=O)OCC(C)C)=C(C)NC3=C2C(=O)CC(c2cccs2)C3)c1 (stereo not drawn),3.1
CC(/C=N/OC(=O)c1c(F)cccc1F)=N\Nc1c(Cl)cc(Cl)cc1Cl,.
Oc1ccc2ccccc2c1SSc1c(O)ccc2ccccc12,.
CS(=O)c1ccc(Oc2ccc(C(F)(F)F)cc2[N+](=O)[O-])cc1 (stereo not drawn),.
CN(CC(=O)Nc1ccccc1)C(=O)c1ccccc1,.
COCc1nnc(NC(=O)COc2ccc(Cl)cc2)s1,.
Cc1nnc(SCc2ccccc2Cl)[nH]c1=O,3.05
Fc1ccc(C2=Nn3c(nnc3-c3cc(Cl)cc(Cl)c3)SC2)cc1F,.
Cc1ccc(S(=O)(=O)Oc2c(Cl)cc(C(C)(C)C)cc2Br)cc1,.
O=C(O)Cn1c(=O)oc2ccccc21,.
Cc1ccc2[nH]c3c(c2c1)CCCC3CN (stereo not drawn),.
O=C1CCCC2=C1C(c1ccc3c(c1)OCO3)Nc1ccc3ncccc3c12 (stereo not drawn),.
CCOC(=O)c1c(O)c2ccccc2n(C)c1=O,.
Cc1ccc(C(=O)/C=C(/CC(=O)c2ccc(Br)cc2)c2ccccc2)cc1,.
O=C(NC1CCCCC1)C1CC(c2c(F)cccc2Cl)=NO1 (stereo not drawn),.
N#C/C(=C\Nc1ccccn1)S(=O)(=O)Cc1ccco1,.
O=C(Nc1cccc(C(F)(F)F)c1)c1cncc(C#Cc2ccccc2)c1,.
SMILES,Dicer inh
O=C(COc1ccc2c(c1)oc(=O)c1ccccc12)OCc1ccccc1,4.55
Cc1ccc(-c2nc3ccccc3o2)cc1N,.
Cc1ccc(-c2nc(-c3cccnc3)no2)cc1C,.
O=c1nc2ccc(Cl)c3c2=c(/c1=C(\O)c1ccccc1)c1ccccc1c3=O,.
CCOC(=O)N1CCc2c(sc(NC(=O)CN3CCc4ccccc43)c2C#N)C1,5.26
CCOC(=O)N1CCc2c(sc(N)c2C#N)C1,.
Nc1cc(=O)[nH]c(=O)n1-c1ccccc1,.
O=c1[nH]c(=S)[nH]c(-c2ccccc2)c1Cc1c(O)ccc2ccccc12,.
CC1=C(C(=O)OCCOC(C)C)C(c2coc3ccccc3c2=O)C2=C(CC(C)(C)CC2=O)N1 (stereo not drawn),.
CCOC(=O)c1cn2nc(Oc3cccc(F)c3)ccc2n1,.
CCOc1ccc2nc(NC3=NCN(CCCN4CCOCC4)CN3)nc(C)c2c1,3.8
Cc1cc(C)c(S(=O)(=O)Nc2ccc(F)cc2F)c(C)c1,.
